Source: PubChem BioAssay (NCI)
Compounds without any hit were thinned out: in the full panel of roughly 83,000, 20% have a hit.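 Step 1: grow cells in 96-well plates. Step 2: add test compound at a single concentration. Step 3: incubate 48 h. Step 4: record percent growth.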 Active and inactive are the calls of the source. Rule for the calls: active = growth percent below 10; inactive = the rest.

Assays:
Assay in all cases: NCI-60 one-dose screen, 48 h (100 = growth as untreated, 0 = no growth, -100 = all killed)
Conditions in all cases: 10 µM
HCT-15 colon = system: HCT-15 colon
HT29 colon = system: HT29 colon
SNB-75 CNS = system: SNB-75 CNS
SNB-19 CNS = system: SNB-19 CNS
U251 CNS = system: U251 CNS
PC-3 prostate = system: PC-3 prostate
SK-MEL-5 melanoma = system: SK-MEL-5 melanoma
UACC-62 melanoma = system: UACC-62 melanoma
LOX IMVI melanoma = system: LOX IMVI melanoma
SK-MEL-28 melanoma = system: SK-MEL-28 melanoma
SK-MEL-2 melanoma = system: SK-MEL-2 melanoma
EKVX NSCLC = system: EKVX NSCLC
SN12C renal = system: SN12C renal
UO-31 renal = system: UO-31 renal
TK-10 renal = system: TK-10 renal
ACHN renal = system: ACHN renal
CAKI-1 renal = system: CAKI-1 renal
A498 renal = system: A498 renal
CCRF-CEM leukemia = system: CCRF-CEM leukemia

Measured: growth

O=C(CS(=O)(=O)c1oc(-c2ccc(Cl)cc2)nc1S(=O)(=O)c1ccc(Cl)cc1)N1CCOCC1
active: HCT-15 colon -53.6% | HT29 colon -48.9% | LOX IMVI melanoma -90.8% | UO-31 renal -19.9% | ACHN renal -98.2% | CCRF-CEM leukemia -34.6%
inactive: SNB-75 CNS 54.7% | SNB-19 CNS 86.2% | U251 CNS 35.9% | PC-3 prostate 63.3% | SK-MEL-5 melanoma 77.6% | UACC-62 melanoma 56.7% | SK-MEL-28 melanoma 35% | SK-MEL-2 melanoma 83.9% | EKVX NSCLC 83.5% | SN12C renal 55.3% | TK-10 renal 16.5% | CAKI-1 renal 30.9% | A498 renal 134%

CN1CCN(c2ccc(Nc3nc(NCCNC(=O)c4ccc(C(F)(F)F)cc4)c4sccc4n3)cc2)CC1
inactive: SNB-19 CNS 31.5% | PC-3 prostate 41% | EKVX NSCLC 59.7% | SN12C renal 73.6% | TK-10 renal 12% | ACHN renal 10.7% | CAKI-1 renal 22.5% | A498 renal 69%
active: HCT-15 colon -42.6% | HT29 colon -67% | SNB-75 CNS -10.7% | U251 CNS -17.7% | SK-MEL-5 melanoma -99.5% | UACC-62 melanoma -89.7% | LOX IMVI melanoma -93.9% | SK-MEL-28 melanoma -96.3% | SK-MEL-2 melanoma -41.9% | UO-31 renal 4.76% | CCRF-CEM leukemia -31.1%

Cc1ccc(/C=C(\C#N)n2nnc3c(F)cccc32)cc1
inactive: HCT-15 colon 12.2% | SNB-75 CNS 17.9% | SNB-19 CNS 23.6% | PC-3 prostate 24.7% | UACC-62 melanoma 36.8% | SK-MEL-28 melanoma 28.8% | SK-MEL-2 melanoma 16.5% | EKVX NSCLC 28.8% | UO-31 renal 15.2% | ACHN renal 19.7% | CAKI-1 renal 21.8% | A498 renal 71.8%
active: HT29 colon 2.75% | U251 CNS -26.1% | SK-MEL-5 melanoma -23.5% | LOX IMVI melanoma -9.47% | SN12C renal 4.19% | TK-10 renal 0.416%

CNC(=O)c1cc(-c2ccc(NC(=O)Nc3ccc(C)cc3)cc2)nc2cccnc12
inactive: HCT-15 colon 93.6% | HT29 colon 99.2% | SNB-75 CNS 107% | SNB-19 CNS 91.7% | U251 CNS 101% | PC-3 prostate 87.1% | SK-MEL-5 melanoma 95.4% | UACC-62 melanoma 83.8% | LOX IMVI melanoma 101% | SK-MEL-28 melanoma 118% | SK-MEL-2 melanoma 103% | EKVX NSCLC 99.4% | SN12C renal 101% | UO-31 renal 63.9% | TK-10 renal 108% | ACHN renal 92.3% | CAKI-1 renal 92.8% | A498 renal 95.4% | CCRF-CEM leukemia 93.5%

COc1ccc(-c2nc(S(=O)(=O)c3ccccc3)c(S(C)(=O)=O)o2)cc1
active: HCT-15 colon -73% | HT29 colon -55.2% | LOX IMVI melanoma -85.3% | SK-MEL-28 melanoma -82.9% | SN12C renal -63.7% | UO-31 renal -100% | TK-10 renal -99.3% | ACHN renal -100% | CAKI-1 renal -94.2% | CCRF-CEM leukemia -46.7%
inactive: SNB-75 CNS 77.1% | SNB-19 CNS 84.4% | U251 CNS 12% | PC-3 prostate 78.2% | SK-MEL-5 melanoma 66.5% | UACC-62 melanoma 33.5% | SK-MEL-2 melanoma 69.7% | EKVX NSCLC 94.1% | A498 renal 113%

O=C(Cn1cc(CSc2nnc3oc4ccccc4n23)nn1)Nc1cccc(Cl)c1
inactive: HCT-15 colon 62.4% | HT29 colon 82.3% | SNB-75 CNS 51% | SNB-19 CNS 74.5% | U251 CNS 70.6% | PC-3 prostate 50.4% | SK-MEL-5 melanoma 58.3% | UACC-62 melanoma 49.6% | LOX IMVI melanoma 58.3% | SK-MEL-28 melanoma 81.5% | SK-MEL-2 melanoma 55.6% | EKVX NSCLC 57.6% | SN12C renal 76.5% | UO-31 renal 55.3% | TK-10 renal 79.3% | ACHN renal 66.7% | CAKI-1 renal 59.8% | A498 renal 106% | CCRF-CEM leukemia 50.6%

O=C(Nc1ccc(OCC(=O)c2ccccc2)cc1)Nc1ccc(Cl)c(C(F)(F)F)c1
active: SNB-75 CNS 3.5% | PC-3 prostate 6.92% | SK-MEL-5 melanoma -61.2% | UACC-62 melanoma -21.3% | LOX IMVI melanoma -24.4% | SK-MEL-28 melanoma 4.82% | SK-MEL-2 melanoma -53.7% | CCRF-CEM leukemia 9.86%
inactive: HCT-15 colon 17.8% | HT29 colon 29.3% | SNB-19 CNS 15.7% | U251 CNS 25.8% | EKVX NSCLC 17.2% | SN12C renal 24.9% | UO-31 renal 17.6% | TK-10 renal 49.2% | ACHN renal 18.1% | CAKI-1 renal 20.2% | A498 renal 17.1%

O=C(Nc1ccccc1)Nc1nc2ccccc2s1
inactive: HCT-15 colon 66.7% | HT29 colon 89.4% | SNB-75 CNS 109% | SNB-19 CNS 89.7% | U251 CNS 95.9% | PC-3 prostate 67.3% | SK-MEL-5 melanoma 61.1% | UACC-62 melanoma 48.3% | LOX IMVI melanoma 83.2% | SK-MEL-28 melanoma 41.4% | SK-MEL-2 melanoma 92.9% | EKVX NSCLC 64.1% | SN12C renal 88.9% | UO-31 renal 57.5% | TK-10 renal 95.4% | ACHN renal 82.2% | CAKI-1 renal 76.7% | A498 renal 129% | CCRF-CEM leukemia 67.5%

CCC(C)S(=O)(=O)c1oc(-c2ccc(C)cc2)nc1S(=O)(=O)c1ccccc1 (configuration not stated)
active: HCT-15 colon -72.2% | HT29 colon -71.5% | SNB-75 CNS 3.57% | SNB-19 CNS 0.128% | U251 CNS -95.9% | PC-3 prostate -60.5% | SK-MEL-5 melanoma -86.5% | UACC-62 melanoma -94.2% | LOX IMVI melanoma -94% | SK-MEL-28 melanoma -99.8% | SK-MEL-2 melanoma -94.9% | EKVX NSCLC -61% | SN12C renal -85.6% | UO-31 renal -100% | TK-10 renal -99.5% | ACHN renal -100% | CAKI-1 renal -100%
inactive: A498 renal 109%

CC1(C)CC[C@]2(C(=O)Nc3ccccc3)CC[C@]3(C)C(=CC[C@@H]4[C@@]5(C)CC[C@H](N)C(C)(C)[C@@H]5CC[C@]43C)[C@H]2C1
inactive: HT29 colon 21.8% | SNB-75 CNS 95.6% | SNB-19 CNS 100% | PC-3 prostate 75.8% | SK-MEL-5 melanoma 94.5% | UACC-62 melanoma 115% | SK-MEL-28 melanoma 109% | SK-MEL-2 melanoma 107% | EKVX NSCLC 90.5% | SN12C renal 87.7% | UO-31 renal 71.5% | TK-10 renal 107% | ACHN renal 90.3% | CAKI-1 renal 79.9% | A498 renal 131% | CCRF-CEM leukemia 32.6%
active: HCT-15 colon -71.4% | U251 CNS -47.5% | LOX IMVI melanoma -98.7%

O=C(COc1ccc(NC(=O)Nc2ccc(Cl)cc2)cc1)N=Nc1c(O)[nH]c2ccc([N+](=O)[O-])cc12
active: U251 CNS -67.6% | SK-MEL-28 melanoma -4.38% | SK-MEL-2 melanoma -15.7% | CCRF-CEM leukemia -36.9%
inactive: HCT-15 colon 94.1% | HT29 colon 34.8% | SNB-75 CNS 29.9% | SNB-19 CNS 19.1% | PC-3 prostate 46.8% | SK-MEL-5 melanoma 63.1% | UACC-62 melanoma 11.3% | LOX IMVI melanoma 13.9% | EKVX NSCLC 88.3% | SN12C renal 32.3% | UO-31 renal 77.2% | TK-10 renal 101% | ACHN renal 93.4% | CAKI-1 renal 96.3% | A498 renal 119%

C[C@H]1[C@H](C)CC[C@]2(COC(=O)CCC(=O)NCC#CCN3CCNCC3)CC[C@]3(C)C(=CC[C@@H]4[C@@]5(C)CCCNC(C)(C)[C@@H]5CC[C@]43C)[C@H]12
inactive: HCT-15 colon 16.1% | SNB-75 CNS 82.2% | SNB-19 CNS 60% | U251 CNS 14.7% | PC-3 prostate 17.8% | UACC-62 melanoma 46.7% | SK-MEL-2 melanoma 96.3% | EKVX NSCLC 73.4% | SN12C renal 64.9% | UO-31 renal 42.9% | TK-10 renal 70.9% | ACHN renal 59.4% | CAKI-1 renal 49.1% | A498 renal 111% | CCRF-CEM leukemia 12.5%
active: HT29 colon -21% | SK-MEL-5 melanoma 9.74% | LOX IMVI melanoma 1.63% | SK-MEL-28 melanoma -26.5%

Cc1ccc(C(C)C)cc1NC(=O)c1ccccc1N(C)C
inactive: HCT-15 colon 76.6% | HT29 colon 74.6% | SNB-75 CNS 112% | SNB-19 CNS 93% | U251 CNS 87.6% | PC-3 prostate 73.7% | SK-MEL-5 melanoma 86.8% | UACC-62 melanoma 63.1% | LOX IMVI melanoma 86.8% | SK-MEL-28 melanoma 92.9% | SK-MEL-2 melanoma 86.8% | EKVX NSCLC 81.1% | SN12C renal 88.1% | UO-31 renal 76.4% | TK-10 renal 90.2% | ACHN renal 88.4% | CAKI-1 renal 70.6% | A498 renal 100% | CCRF-CEM leukemia 80.1%

CC(=O)Nc1nc(-c2ccc(N3CCN(C)CC3)c(NS(=O)(=O)c3ccc(C(F)(F)F)cc3)c2)cs1
inactive: SNB-19 CNS 45.6% | U251 CNS 23.1% | PC-3 prostate 30.3% | EKVX NSCLC 72.2% | SN12C renal 13.7% | UO-31 renal 24.9% | TK-10 renal 10.8% | CAKI-1 renal 13.5% | A498 renal 52.3%
active: HCT-15 colon -67.7% | HT29 colon -18.7% | SNB-75 CNS 1.07% | SK-MEL-5 melanoma 7.11% | UACC-62 melanoma 6.26% | LOX IMVI melanoma -85.4% | SK-MEL-28 melanoma 5.39% | SK-MEL-2 melanoma 7.74% | ACHN renal 5.92% | CCRF-CEM leukemia -13.4%

CC1(C)CC[C@]23CC[C@]4(C)[C@H](CC[C@@H]5[C@@]6(C)CC[C@H](N)C(C)(C)[C@@H]6CC[C@]54C)[C@H]2[C@H]1OC3=O
active: HCT-15 colon -91.7% | HT29 colon -66.7% | SNB-75 CNS -75.3% | SNB-19 CNS -98.7% | U251 CNS -88.9% | PC-3 prostate -57.5% | SK-MEL-5 melanoma -100% | UACC-62 melanoma -96.1% | LOX IMVI melanoma -98.9% | SK-MEL-28 melanoma -100% | SK-MEL-2 melanoma -77.2% | EKVX NSCLC -95.4% | SN12C renal -96% | UO-31 renal -96.7% | TK-10 renal -90.1% | ACHN renal -100% | CAKI-1 renal -98.2% | A498 renal -90.3% | CCRF-CEM leukemia -32.4%

CC(=C(c1ccc(OCCCN(C)C)cc1)c1ccc(OCCCN(C)C)cc1)c1ccccc1
active: HCT-15 colon -92.1% | HT29 colon -78.4% | SNB-75 CNS -77.5% | SNB-19 CNS -98.1% | U251 CNS -86.1% | PC-3 prostate -74.2% | SK-MEL-5 melanoma -100% | UACC-62 melanoma -99.3% | LOX IMVI melanoma -100% | SK-MEL-28 melanoma -99.3% | SK-MEL-2 melanoma -86.5% | EKVX NSCLC -96.1% | SN12C renal -96.8% | UO-31 renal -99.9% | TK-10 renal -92% | ACHN renal -99.2% | CAKI-1 renal -100% | A498 renal -86.4% | CCRF-CEM leukemia -65.9%
